Laboratory results taken from PubChem BioAssay AID1159580 (chemical genetic matrix, 2015).
Among all 5,500 compounds or so, about 2,000 (36%) were called active. Another 18% or so got no clear call; they are omitted. Rule as the data show it: active = normalized growth mostly below about 0.91 (no sharp cut-off); inconclusive = no clear call, values can overlap the other calls; inactive = mostly above about 0.92. The list shows a part of the results.

Assay: chemical genetic growth profiling, strain panel (AID 1159580);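 also: tested at 20 µM; growth read once vehicle control cultures reached saturation at 30 °C; 1 = growth at the plate median or of vehicle wells; lower values mean less growth of the strain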
Settings: growth OD
[1] = S. cerevisiae deletion strains, locus YPL055C, strain LGE1, stronger effect = lower value
[2] = S. cerevisiae deletion strains, locus YBR229C, strain ROT2, stronger effect = lower value
[3] = S. cerevisiae deletion strains, locus YDL101C, strain DUN1, stronger effect = lower value
[4] = S. cerevisiae deletion strains, locus YDR150W, strain NUM1, stronger effect = lower value
[5] = S. cerevisiae deletion strains, locus YEL061C, strain CIN8, stronger effect = lower value
[6] = S. cerevisiae deletion strains, locus YGR078C, strain PAC10, stronger effect = lower value
[7] = S. cerevisiae deletion strains, locus YHR030C, strain SLT2, stronger effect = lower value
[8] = S. cerevisiae deletion strains, locus YHR087W, strain rtc3, stronger effect = lower value
[9] = S. cerevisiae deletion strains, locus YJR043C, strain POL32, stronger effect = lower value
[10] = S. cerevisiae deletion strains, locus YJR075W, strain HOC1, stronger effect = lower value
[11] = S. cerevisiae deletion strains, locus YKL190W, strain CNB1, stronger effect = lower value
[12] = S. cerevisiae deletion strains, locus YLR039C, strain RIC1, stronger effect = lower value
[13] = S. cerevisiae deletion strains, locus YLR058C, strain SHM2 (second series), stronger effect = lower value
[14] = S. cerevisiae deletion strains, locus YLR085C, strain ARP6, stronger effect = lower value
[15] = S. cerevisiae deletion strains, locus YLR262C, strain YPT6, stronger effect = lower value
[16] = S. cerevisiae deletion strains, locus YML094W, strain GIM5, stronger effect = lower value
[17] = S. cerevisiae deletion strains, locus YMR219W, strain ESC1, stronger effect = lower value
[18] = S. cerevisiae deletion strains, locus YMR263W, strain SAP30, stronger effect = lower value
[19] = S. cerevisiae deletion strains, locus YNL153C, strain GIM3, stronger effect = lower value
[20] = S. cerevisiae deletion strains, locus YNL298W, strain CLA4 (second series), stronger effect = lower value
[21] = S. cerevisiae deletion strains, locus YNL322C, strain KRE1, stronger effect = lower value
[22] = S. cerevisiae deletion strains, locus YNR030W, strain Alg12, stronger effect = lower value
[23] = S. cerevisiae deletion strains, locus YOL006C, strain TOP1, stronger effect = lower value
[24] = S. cerevisiae deletion strains, locus YPL241C, strain CIN2, stronger effect = lower value
[25] = S. cerevisiae deletion strains, locus YPR135W, strain CTF4, stronger effect = lower value
[26] = S. cerevisiae deletion strains, locus YAL013W, strain DEP1, stronger effect = lower value

Measured: normalized growth

C=CC[C@H](N)C(=O)O
inactive: S. cerevisiae deletion strains, locus YAL040C, strain CLN3, stronger effect = lower value 0.997 | S. cerevisiae deletion strains, locus YCL061C, strain MRC1 (second series), stronger effect = lower value 1.01 | S. cerevisiae deletion strains, locus YDR363W, strain ESC2, stronger effect = lower value 0.962 | S. cerevisiae deletion strains, locus YER002W, strain NOP16, stronger effect = lower value 1.01 | S. cerevisiae deletion strains, locus YNL175C, strain NOP13, stronger effect = lower value 1.01 | S. cerevisiae deletion strains, locus YNL197C, strain WHI3, stronger effect = lower value 0.976 | S. cerevisiae deletion strains, locus YNL224C, strain SQS1, stronger effect = lower value 0.972 | S. cerevisiae deletion strains, locus YOR083W, strain WHI5 (second series), stronger effect = lower value 0.974 | [1] 0.99

COc1cccc(C2SCc3cc(C)c(C)cc3CS2)c1O
inactive: [2] 0.994 | S. cerevisiae deletion strains, locus YCL061C, strain MRC1, stronger effect = lower value 0.998 | [3] 0.992 | S. cerevisiae deletion strains, locus YDL134C, strain PPH21, stronger effect = lower value 1.02 | [4] 0.932 | [5] 1.03 | [6] 1.01 | [7] 1.01 | [8] 1.01 | [9] 0.972 | [10] 0.985 | [11] 1.02 | [12] 1.07 | [13] 1.03 | [14] 1.04 | [15] 1.05 | [16] 0.999 | [17] 1 | [18] 0.902 | [19] 0.988 | [20] 0.986 | [21] 1.01 | [22] 0.982 | [23] 1.12 | [1] 0.904 | [24] 0.957 | [25] 1.01 | S. cerevisiae strains, strain wild type, stronger effect = lower value 1.01

CCOC(=O)CCC(C#N)(c1ccc(Cl)cc1)N1CCOCC1 (configuration not stated)
inactive: [26] 0.99 | [2] 0.997 | [3] 1.04 | [4] 1.05 | [5] 1 | [6] 1.01 | [7] 0.979 | [8] 0.978 | [9] 1.02 | [10] 1.01 | [12] 1.11 | [13] 0.982 | [14] 0.962 | [15] 1.01 | [16] 0.99 | [17] 0.983 | [18] 1.02 | [19] 0.993 | [20] 0.996 | [21] 0.988 | [22] 0.985 | [23] 0.904 | [1] 0.943 | [24] 0.992 | [25] 1.01

Cc1cc(N=C(N)N=C(N)N)no1
inactive: [26] 1.01 | [2] 1.01 | [3] 1.02 | [4] 0.902 | [5] 1 | [6] 1.01 | S. cerevisiae deletion strains, locus YGR229C, strain SMI1, stronger effect = lower value 0.993 | [7] 1 | [8] 1.02 | S. cerevisiae deletion strains, locus YJL187C, strain SWE1, stronger effect = lower value 1 | [9] 0.998 | [10] 1 | [11] 1 | [12] 1.01 | [13] 1.01 | [14] 0.988 | [15] 1.01 | [16] 1.03 | [17] 1 | [18] 1 | S. cerevisiae deletion strains, locus YMR307W, strain GAS1, stronger effect = lower value 0.969 | S. cerevisiae deletion strains, locus YNL128W, strain TEP1, stronger effect = lower value 1.02 | [19] 1 | [20] 1.02 | [21] 1 | [22] 1.01 | [23] 1.02 | [1] 0.964 | [24] 1.01 | [25] 1.07
